# Source: PubChem BioAssay
# Activity calls are given as the source filed them. Unless noted, no rule for the calls is given here.
# Assays:
# [1] = resazurin metabolic signal in HepG2 cells – cell-based, resazurin fluorescence, 24 h, PK04 Diversity Set, profiling panel (AID 1172); settings: HepG2 viability, higher = more signal
# [2] = budding yeast growth changes without added modifier – OD600, strain BY4716, 24 h, basal condition, primary screen (AID 1173); settings: S. cerevisiae BY4716 growth, OD600, 24 h; higher = more signal, called active from +8 up or from −8 down
# [3] = viability profiling in MM1S myeloma cells – cell-based, resazurin fluorescence, basal, 24 h, PK04 Diversity Set, profiling panel (AID 1174); settings: higher = more signal, called active from +8 up or from −8 down;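 also: MM1S multiple myeloma cell line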
# [4] = biological target: Dihydroorotate dehydrogenase (quinone), mitochondrial (Plasmodium falciparum (isolate 3D7)) (UniProt Q08210); assay: inhibition of P. falciparum DHODH – biochemical, C-terminal His tag, absorbance 600 nm, primary screen (AID 1175); settings: PfDHODH enzyme, DCIP absorbance 600 nm; higher = more signal, called active from +8 up or from −8 down;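 also: recombinant parasite enzyme with a five histidine tag at its C terminus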
# [5] = inhibition of PAO1 biofilm formation – strain PAO1, LB-PBS medium, absorbance 600 nm, primary screen (AID 1176); settings: P. aeruginosa PAO1 growth/biofilm, A600, 12 h; higher = more signal
# [6] = growth modulation of vineyard yeast isolate – strain RM11-1a, OD600, basal, 24 h, primary screen (AID 1177);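 also: cultures grown under basal conditions with no added stressor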; settings: S. cerevisiae RM11-1a growth, OD600, 24 h; higher = more signal, called active from +8 up or from −8 down
# [7] = growth of efflux-deficient E. coli DRC39 – strain DRC39, OD650, 24 h, E. coli filamentation inducers, primary screen (AID 1178);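 also: growth measured as culture turbidity by optical density at 650 nm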; settings: E. coli DRC39 acrAB, higher = more signal, called active from +8 up or from −8 down
# [8] = growth of efflux-deficient E. coli DRC39 – strain DRC39, OD650, 48 h, E. coli filamentation inducers, primary screen (AID 1179);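 also: screen aims at cell division blockers that make cells filament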; settings: E. coli DRC39 delta-acrAB growth, higher = more signal, called active from +8 up or from −8 down
# [9] = viability profiling in RPMI8226 myeloma cells – cell-based, resazurin fluorescence, basal, 24 h, PK04 Diversity Set, profiling panel (AID 1180); settings: higher = more signal;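 also: RPMI8826 multiple myeloma cell line at 5000 cells per well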
# [10] = biological target: E3 ubiquitin-protein ligase XIAP (Homo sapiens) (UniProt P98170); assay: small molecules binding XIAP protein – biophysical, small-molecule microarray, fluorescence 635 nm, primary screen (AID 1181); settings: higher = more signal;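 also: score merges 667 nm emission and signal to noise over triplicate slides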
# [11] = system: XIP peptide (Xip251-270) binding; assay: XIP fragment 251-270 binding compounds – biochemical, small-molecule microarray, fluorescence 635/667 nm, 0.1 µg/mL protein, primary screen (AID 1182); settings: fluorescent protein binding, 635 nm, higher = more signal, called active from +8 up or from −8 down
# XIP peptide (Xip251-270) = assay: compounds binding XIP fragment 251-270 – biochemical, small-molecule microarray, fluorescence 635/667 nm, 0.5 µg/mL protein, primary screen (AID 1183); settings: fluorescence 635 nm, higher = more signal
# [12] = blood-stage malaria parasite viability loss – strain 3D7, DAPI fluorescence, 100 nL, primary screen (AID 1184);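 also: parasites grown inside human red blood cells in medium with human serum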; settings: P. falciparum 3D7 growth, 3 d, higher = more signal
# [13] = biological target: Homeobox protein Hox-A13 (Mus musculus) (UniProt Q62424); assay: disruptors of Hoxa13 oligonucleotide interaction – biochemical, fluorescence polarization, labeled oligonucleotide, primary screen (AID 1185); settings: Hoxa13:DNA binding, 15 min, higher = more signal, called active from +8 up or from −8 down
# [14] = blockers of DNA damage checkpoint Chk1 activation – imaging, HeLa, hydroxyurea, phospho-Chk1 antibody, percent positive cells, primary screen (AID 1186); settings: hydroxyurea-induced phospho-Chk1 immunofluorescence imaging, higher = more signal
# [15] = blockers of DNA damage checkpoint Chk1 activation – imaging, HeLa, hydroxyurea, phospho-Chk1 nuclear intensity, primary screen (AID 1187); settings: hydroxyurea-induced phospho-Chk1 immunofluorescence imaging, higher = more signal
# Sequence of Homeobox protein Hox-A13 (Mus musculus) (Q62424 whole entry, looked up): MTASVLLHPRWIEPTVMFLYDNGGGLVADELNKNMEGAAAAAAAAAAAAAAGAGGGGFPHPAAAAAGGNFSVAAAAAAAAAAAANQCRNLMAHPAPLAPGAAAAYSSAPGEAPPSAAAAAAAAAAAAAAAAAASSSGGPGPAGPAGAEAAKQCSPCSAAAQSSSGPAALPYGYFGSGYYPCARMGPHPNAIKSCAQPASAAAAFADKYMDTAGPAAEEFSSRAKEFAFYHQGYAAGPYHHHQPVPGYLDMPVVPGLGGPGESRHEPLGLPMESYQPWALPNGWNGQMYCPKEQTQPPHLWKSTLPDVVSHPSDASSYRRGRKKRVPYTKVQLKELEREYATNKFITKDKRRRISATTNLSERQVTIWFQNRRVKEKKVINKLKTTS
# Sequence of E3 ubiquitin-protein ligase XIAP (Homo sapiens) (P98170 whole entry, looked up, the tested form may be a part): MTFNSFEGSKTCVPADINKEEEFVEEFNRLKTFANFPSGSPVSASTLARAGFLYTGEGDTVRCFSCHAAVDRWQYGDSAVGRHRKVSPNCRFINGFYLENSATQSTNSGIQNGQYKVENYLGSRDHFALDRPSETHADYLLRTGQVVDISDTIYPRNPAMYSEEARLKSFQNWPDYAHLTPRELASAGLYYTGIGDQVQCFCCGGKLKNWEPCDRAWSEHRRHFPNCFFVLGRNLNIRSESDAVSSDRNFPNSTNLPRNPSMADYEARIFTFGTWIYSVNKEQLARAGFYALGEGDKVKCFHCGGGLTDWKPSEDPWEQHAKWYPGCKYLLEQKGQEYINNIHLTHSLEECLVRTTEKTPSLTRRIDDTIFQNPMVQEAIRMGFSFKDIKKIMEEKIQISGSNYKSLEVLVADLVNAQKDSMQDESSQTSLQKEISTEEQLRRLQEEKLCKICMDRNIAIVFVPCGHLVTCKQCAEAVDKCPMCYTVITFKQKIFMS
# Sequence of Dihydroorotate dehydrogenase (quinone), mitochondrial (Plasmodium falciparum (isolate 3D7)) (Q08210 whole entry, looked up): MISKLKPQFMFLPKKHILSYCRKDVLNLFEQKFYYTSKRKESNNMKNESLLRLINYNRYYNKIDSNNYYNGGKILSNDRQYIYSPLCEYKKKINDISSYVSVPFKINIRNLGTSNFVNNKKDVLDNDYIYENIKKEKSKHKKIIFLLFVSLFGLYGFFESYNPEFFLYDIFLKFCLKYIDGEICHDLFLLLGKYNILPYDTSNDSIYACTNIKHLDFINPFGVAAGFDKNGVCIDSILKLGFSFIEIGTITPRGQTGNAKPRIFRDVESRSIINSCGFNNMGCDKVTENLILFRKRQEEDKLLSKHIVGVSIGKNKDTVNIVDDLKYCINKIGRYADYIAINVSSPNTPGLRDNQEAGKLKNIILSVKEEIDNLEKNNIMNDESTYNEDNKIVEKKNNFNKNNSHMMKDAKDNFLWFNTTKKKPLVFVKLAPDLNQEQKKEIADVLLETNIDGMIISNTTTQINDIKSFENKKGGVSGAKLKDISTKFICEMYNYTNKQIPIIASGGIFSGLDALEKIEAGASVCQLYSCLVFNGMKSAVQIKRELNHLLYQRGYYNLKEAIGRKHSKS
Compound,z-score [1],z-score [2],z-score [3],composite z-score [4],z-score [5],z-score [6],z-score [7],z-score [8],z-score [9],composite z-score [10],composite z-score [11],composite z-score (XIP peptide (Xip251-270)),z-score [12],z-score [13],z-score [14],z-score [15]
C[C@@H](c1ccccc1)N1C(=O)[C@H]2[C@H]3[C@H](O)[C@H](O)CC(=NOC[C@@H](O)COCc4ccco4)[C@@H]3CC[C@H]2C1=O,-0.52,0.984 (inactive),-0.422 (inactive),0.407 (inactive),0.176 (inactive),0.819 (inactive),-0.892 (inactive),-0.41 (inactive),0.2,-0.131,-0.201 (inactive),-0.287,-0.842,-1.25 (inactive),–,–
CC(=O)OC[C@H]1O[C@H](CCON=C(C)CCC(=O)OC[C@H]2O[C@H](C#Cc3ccccc3)C=C[C@@H]2Oc2ccc(C)cc2)C=C[C@@H]1OC(C)=O,-0.508,0.511 (inactive),-0.795 (inactive),-0.84 (inactive),0.405 (inactive),0.661 (inactive),0.674 (inactive),0.59 (inactive),-0.31,-0.241,-0.365 (inactive),0.0804,0.724,-2.62 (inactive),–,–
CC(=O)C[C@H](O)[C@@H](NC(=O)OC(C)(C)C)C(C)C,-0.519,-1.33 (inactive),0.481 (inactive),-3.13 (inactive),0.0494 (inactive),-0.407 (inactive),-1.86 (inactive),-1.1 (inactive),-0.228,-0.195,-0.0306 (inactive),-0.161,-1.24,0.787 (inactive),–,–
O=C1[C@H]2[C@H]3[C@H](O)[C@H](O)CC(=NOC[C@@H](O)COCc4ccco4)[C@@H]3CC[C@H]2C(=O)N1c1ccc(F)cc1F,0.883,-0.374 (inactive),0.995 (inactive),-0.564 (inactive),-1.45 (inactive),-0.247 (inactive),0.0718 (inactive),0.264 (inactive),1.15,-0.37,-0.233 (inactive),-0.103,-0.561,-4.05 (inactive),–,–
O=C1C2C=CC(C(O)c3ccc([N+](=O)[O-])cc3)N(Nc3ccc([N+](=O)[O-])cc3)C2C(=O)N1c1ccccc1 (stereo unspecified),-0.686,1.61 (inactive),-0.858 (inactive),1.2 (inactive),1.64 (inactive),1.44 (inactive),-1.3 (inactive),-1.09 (inactive),-0.823,0.23,1.39 (inactive),0.813,-0.498,-4.02 (inactive),0.822 (inactive),-0.512 (inactive)
CO[C@@H]1COC(=O)CC=C[C@@H](C)[C@@H]2C=C[C@H](O)[C@@H](COC(=O)[C@H](C)NC(=O)CC=C[C@H]1C)O2,0.592,-0.0997 (inactive),0.945 (inactive),-1.15 (inactive),-0.786 (inactive),-1 (inactive),0.574 (inactive),-0.637 (inactive),1.61,-0.102,0.78 (inactive),0.437,-0.117,-3.61 (inactive),–,–
COC(=O)CC=C[C@H](C)[C@@H](OCc1ccccc1Br)C(C)C,-0.285,-0.553 (inactive),-2.19 (inactive),-0.216 (inactive),0.274 (inactive),-0.158 (inactive),0.824 (inactive),0.661 (inactive),-1.89,0.157,0.864 (inactive),-0.039,-0.0811,-0.388 (inactive),–,–
C[C@H](c1ccccc1)N1C(=O)[C@H]2[C@H]3[C@H](O)[C@H](O)CC(=O)[C@@H]3CC[C@H]2C1=O,-0.353,0.205 (inactive),-0.486 (inactive),-0.303 (inactive),0.544 (inactive),-0.897 (inactive),-0.159 (inactive),-0.0569 (inactive),-0.523,-0.0826,0.0518 (inactive),0.771,0.0307,-1.84 (inactive),–,–
CO[C@H]1COC(=O)[C@@H]2CCCN2C(=O)[C@@H](C)COC(=O)CC=C[C@@H]1C,0.264,-0.0361 (inactive),0.285 (inactive),-1.95 (inactive),-0.725 (inactive),0.023 (inactive),0.488 (inactive),0.362 (inactive),0.0409,0.285,-0.0014 (inactive),0.371,1.2,-0.54 (inactive),–,–
CCOC(=O)[C@H](CC(C)C)NC(=O)CCC1CC(OC(=O)NCc2cccc3ccccc23)CC2(CCCC(COC(=O)NCCN3CCOCC3)O2)O1 (stereo partly specified),1.29,-0.996 (inactive),1.09 (inactive),-0.247 (inactive),0.131 (inactive),-0.613 (inactive),-0.404 (inactive),-0.88 (inactive),1.19,-0.0143,0.0634 (inactive),0.464,-1.71,-4.01 (inactive),–,–
C=CC[C@@H]1C=C[C@H](ON=Cc2ccc(C(=O)N3[C@H](c4ccc(C)cc4)[C@@H](C)CC[C@H]3C(=O)OC)cc2)[C@@H](CO)O1,0.456,-0.0957 (inactive),-0.435 (inactive),0.16 (inactive),0.547 (inactive),0.674 (inactive),0.442 (inactive),0.226 (inactive),0.0719,-0.16,-0.27 (inactive),0.379,0.495,-6.28 (inactive),–,–
CC(=O)O[C@H]1C2=C(C(=O)[C@@H]3O[C@@H]31)[C@H]1C(C)O[C@@H]2[C@@]23C(=O)[C@@H]4O[C@@H]4[C@@H](O)C2=CO[C@H](C)[C@@H]13 (stereo partly specified),0.0072,0.174 (inactive),-1.01 (inactive),-0.0495 (inactive),-0.0812 (inactive),-0.2 (inactive),0.223 (inactive),0.186 (inactive),-1.12,-0.0454,-0.179 (inactive),-0.697,-0.771,-0.465 (inactive),–,–
CC(C)=CCCC(C)=CCON=C1[C@H]2CCn3c(=O)n(Cc4cc5c(cc4Cl)OCO5)c(=O)n3[C@H]2[C@H](O)[C@@H]2O[C@H]12,-0.594,-0.696 (inactive),-0.738 (inactive),0.207 (inactive),-0.471 (inactive),-0.537 (inactive),-0.464 (inactive),-0.72 (inactive),-0.357,-0.224,-0.0418 (inactive),0.208,-1.17,-1.16 (inactive),–,–
O=C1[C@H]2[C@H]3[C@H](O)[C@H](O)CC(=NO[C@@H]4O[C@H](CO)[C@@H](O)[C@H](O)[C@H]4O)[C@@H]3CC[C@H]2C(=O)N1c1ccc(F)cc1F,0.662,-0.767 (inactive),0.412 (inactive),-1.39 (inactive),-0.118 (inactive),-0.815 (inactive),0.789 (inactive),0.391 (inactive),0.741,-0.313,0.34 (inactive),0.225,0.531,0.036 (inactive),–,–
O=C1C[C@@H](O)[C@@H](O)[C@@H]2[C@@H]3C(=O)N(Cc4ccc5c(c4)OCO5)C(=O)[C@@H]3CC[C@@H]12,0.227,0.189 (inactive),-0.0728 (inactive),0.745 (inactive),-0.131 (inactive),0.258 (inactive),0.0081 (inactive),0.0272 (inactive),-0.707,0.0908,0.0648 (inactive),0.353,-0.522,-0.682 (inactive),–,–
COc1ccc(O[C@H]2C=C[C@@H](c3ccccc3)O[C@@H]2COC(=O)N2CCCCC2)cc1,0.54,0.666 (inactive),0.0872 (inactive),0.0964 (inactive),-0.139 (inactive),-0.499 (inactive),0.396 (inactive),0.349 (inactive),0.883,-0.234,-0.275 (inactive),-0.216,-0.43,-3.83 (inactive),–,–
Cc1cc(C)c(-c2cc([C@H](C)ON=C3[C@H]4CCn5c(=O)n(-c6ccccc6)c(=O)n5[C@H]4[C@H](O)[C@@H]4O[C@H]34)on2)c(C)c1,-0.991,-0.752 (inactive),-1.89 (inactive),-0.297 (inactive),-0.242 (inactive),0.615 (inactive),0.663 (inactive),0.421 (inactive),-2.22,-0.196,2.08 (inactive),0.0933,0.173,-4.69 (inactive),–,–
CCN(CC)c1ccc(N2CC=CC34O[C@@H]5/C=C\CCC(C)OC(=O)C5[C@H]3C(=O)N(CCCO)[C@@H]4C2=O)cc1 (stereo partly specified),-0.649,1.09 (inactive),0.267 (inactive),0.424 (inactive),-0.745 (inactive),1.21 (inactive),0.692 (inactive),0.562 (inactive),0.47,-0.0243,0.217 (inactive),0.974,-0.0779,-6.38 (inactive),0.0745 (inactive),-0.0024 (inactive)
CCCNC(=O)OC[C@H]1O[C@H](CCON=CC[C@@H]2C=C[C@H](OC(C)=O)[C@@H](COC(C)=O)O2)C=C[C@@H]1Oc1ccc(OC)cc1,0.261,1.4 (inactive),-0.387 (inactive),-0.584 (inactive),0.0282 (inactive),0.394 (inactive),0.426 (inactive),-0.371 (inactive),0.477,-0.128,0.27 (inactive),0.512,-0.133,-6.56 (inactive),–,–
COCCOC(=O)N1C(=O)[C@@]2(c3cc(C#CC4(O)CCCCCC4)ccc31)[C@H](C(=O)N1CCN(c3ncccn3)CC1)[C@H]1C(=O)O[C@H](c3ccccc3)[C@H](c3ccccc3)N1[C@@H]2c1ccc(OCCO)cc1,-0.324,1.44 (inactive),0.712 (inactive),-0.0915 (inactive),2.53 (inactive),2.98 (inactive),-0.446 (inactive),0.293 (inactive),0.928,-0.0749,-0.128 (inactive),0.835,-2.34,0.821 (inactive),0.124 (inactive),0.204 (inactive)
